Results filed as inconclusive are left out. Values without a mark were called inactive. The source made the active and inactive calls. Calls follow the shape of the dose curve; as a rule, active = well fitted inhibition curve with a large enough effect in the repeat runs; inconclusive = weak or mixed curves, or effect the other way; inactive = no such curve, though single readings can be large or run the other way.
experiment: qHTS assay to identify small molecule antagonists of the retinoic acid receptor (RAR) signaling pathway (AID 1159552; also: nearly all actives have a fitted effect of over 50% in size); conditions: C3RL4 RARE luciferase reporter, retinol-stimulated, 6 h; series mostly up to 92.4 µM; activity, negative = inhibition: at the top concentration
Summary of the method: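 Cells of the C3RL4 line were seeded, incubated overnight, then dosed with compounds in DMSO followed immediately by retinol (1 uM final). Six hours later luciferase detection reagent went in; signal was measured after 30 min at RT.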
% is scaled to controls: 0 for no effect and ±100 for the full control effect; potency is read from the fitted curve at half-maximal effect.

| SMILES | activity, negative = inhibition | Potency |
| --- | --- | --- |
| Oc1ccc2c(c1)-c1ccccc1C2 | 65.1% | – |
| CCc1cc(Cc2cc(CC)c(N)c(CC)c2)cc(CC)c1N | -20.6% | – |
| COc1cccc(N)c1 | 18.6% | – |
| O=c1cccccc1O | 172% | – |
| CC(NN)c1ccccc1 (stereo not drawn) | 37.3% [at 19 µM] | – |
| CCCC(=O)OC[C@@H](OC(=O)CCC)[C@@H](OC(=O)CCC)[C@H](Cn1c2nc(=O)[nH]c(=O)c-2nc2cc(C)c(C)cc21)OC(=O)CCC | -16.2% [at 42.5 µM] | – |
| Nc1cc(C(F)(F)F)ccc1S | – | 6.68 µM (active) |
| c1ccc(CSCc2ccccc2)cc1 | 50.1% | – |
| CC[C@@]1(O)C(=O)OCc2c1cc1n(c2=O)Cc2c-1nc1ccccc1c2/C=N/OC(C)(C)C | – | 0.119 µM (active) |
| O=C(c1ccc(F)cc1)C1CCN(CCn2c(=O)[nH]c3ccccc3c2=O)CC1 | 6.06% [at 42.5 µM] | – |
| C[C@@H](NCCCc1cccc(C(F)(F)F)c1)c1cccc2ccccc12 | – | 29.8 µM (active) |
| CNc1ccc(O)cc1 | – | 27.3 µM (active) |
| O=C(c1ccc(O)cc1O)c1ccc(O)cc1O | – | inactive |

Reference: PubChem BioAssay (Tox21)
